Results: PubChem BioAssay (NCI)
Compounds without any hit were thinned out: in the full panel of roughly 83,000, 20% have a hit.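 Interpretation: 100, growth as untreated; towards 0, rising growth inhibition; 0, no net growth; 0 to -100, cell death. Compounds scoring below 10 were considered active.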 Unmarked numbers belong to inactive results. Activity calls are given as the source filed them.

Experiments:
Experiment in all cases: NCI-60 one-dose screen, 48 h (100 = growth as untreated, 0 = no growth, -100 = all killed)
Details in all cases: 10 µM unless noted
[1] = tested on: DU-145 prostate
[2] = tested on: K-562 leukemia
[3] = tested on: MALME-3M melanoma
[4] = tested on: MDA-MB-231 breast
[5] = tested on: RXF 393 renal
[6] = tested on: SF-268 CNS
[7] = tested on: SF-295 CNS
[8] = tested on: SF-539 CNS
[9] = tested on: UACC-257 melanoma
[10] = tested on: M14 melanoma
[11] = tested on: HCT-15 colon
[12] = tested on: SNB-75 CNS
[13] = tested on: SNB-19 CNS
[14] = tested on: U251 CNS
[15] = tested on: PC-3 prostate
[16] = tested on: SK-MEL-5 melanoma
[17] = tested on: UACC-62 melanoma
[18] = tested on: LOX IMVI melanoma
[19] = tested on: SK-MEL-28 melanoma
[20] = tested on: HT29 colon

Row | SMILES | growth [1] | growth [2] | growth [3] | growth [4] | growth [5] | growth [6] | growth [7] | growth [8] | growth [9] | growth [10] | growth [11] | growth [12] | growth [13] | growth [14] | growth [15] | growth [16] | growth [17] | growth [18] | growth [19] | growth [20]
1 | N#C/C(=C\C=C\c1ccc(-c2cc(Cl)ccc2Cl)o1)c1nc2ccccc2s1 | 112% | 100% | 95.4% | 72% | 99.3% | 98.6% | 96.5% | 93.9% | 95% | 103% | 102% | 77.1% | 92.2% | 107% | 93.2% | 97.5% | 83.1% | 90.9% | 118% | 
2 | CCOC(=O)c1c(C)nc2ccccc2c1/C=C/c1ccccc1 | 91.9% | 44.4% | 111% | 81.9% | 113% | 85.4% | 66.4% | 89% | 76.6% | 82.8% | 64.3% | 80.1% | 77.3% |  | 69.9% | -0.202% (active) | 52.2% | 71.8% | 102% | 82.6%
3 | COC(=O)c1c2c(n3ccccc13)C(=O)c1ccccc1C2=O | 69.4% | 54.9% | 55.8% | 64.4% | 72.1% | 74% | 64.5% | 89.5% | 70.4% | 63.6% | 51.4% | 113% | 62.5% | 61.6% | 47.2% | 18.1% | 65.7% | 49.3% | 106% | 
4 | O=S(=O)(Nc1cc(Sc2cccc3cccnc23)c(O)c2ccccc12)c1ccccc1 | 15% | -16.8% (active) | 0.404% (active) | 25.1% | 28.7% | 8.28% (active) | 21.7% | -9.98% (active) | -9.38% (active) | -16.5% (active) | 12.2% | 65.9% | 43.4% | 6.77% (active) | 20.9% | -25.2% (active) | -40.1% (active) | -50.2% (active) | 0.27% (active) | 
5 | COc1cccc(Nc2ncnc3cc(NC(=O)CCl)ccc23)c1 | -74% (active) | -9.78% (active) | -85.3% (active) | -69.4% (active) | -90.2% (active) | -57.5% (active) | -19% (active) | -89.1% (active) | 14% | -78.4% (active) | -43.2% (active) | -79.9% (active) | -38.6% (active) |  | -80.3% (active) | -85.8% (active) | -67.5% (active) | -74.6% (active) | -33.7% (active) | 
6 | O=S(=O)(NCCCNc1nccc(-c2c(-c3cccc(F)c3)nc3occn23)n1)c1ccc(F)cc1 | 55.9% | 13% | 43.6% | 60.9% | 63.6% | 44.5% | 89.5% | 87% | 43.6% | 35.7% | 58.3% | 73.5% | 84.9% | 56.1% | 29.4% | 32.7% | 26.5% | 44.7% | 64.2% | 
7 | CCN(CC)CCCN1C(=O)c2c(c(C)c3c(oc4ccc(OC)cc43)c2C)C1=O | 112% | 0.0716% (active) | 97.1% | 99.5% | 70.3% | 98.6% | 110% | 91.8% | 103% | 104% | 94.9% | 109% | 94.4% | 96.4% | 97.4% | 75.1% | 102% | 96.9% | 94.1% | 
8 | CC1(C)[C@@H](O[C@@H]2OC[C@@H](O[C@@H]3O[C@H](CO)[C@@H](O)[C@H](O)[C@H]3O[C@@H]3OC[C@@H](O)[C@H](O)[C@H]3O)[C@H](O)[C@H]2O[C@@H]2O[C@H](CO)[C@@H](O)[C@H](O)[C@H]2O)CC[C@]2(C)[C@H]3CC[C@]45OC[C@@]6(CC[C@](C)(C=O)C[C@H]64)[C@H](O)C[C@@]5(C)[C@]3(C)CC[C@@H]12 | -82.1% (active) | -18% (active) | -79.8% (active) | -59.5% (active) | -77.2% (active) | -55.1% (active) | -89% (active) | -22.6% (active) | -87.1% (active) | -85% (active) | -46.4% (active) | -78.5% (active) | -68.4% (active) |  | -85.1% (active) | -27.7% (active) | -71.8% (active) | -73.2% (active) | -76.4% (active) | 
